Measurements reported in PMC5700166.

Legend:
[1] = target: T1, GST-Nv-NF-kB (Ser allele) (Nematostella vectensis, UniProt A7UNT2 2-411); assay: protein-binding microarray (PBM); PBM: ~300 nM protein, 6 mM HEPES pH 7.8, 80 mM KCl, 0.5 mM EDTA, 0.5 mM EGTA, 6% glycerol, 35 ng/ul poly-dIdC, 1% milk, 1 h, room temperature; Ap Aiptasia and Nv Nematostella (sea anemones) / Co Capsaspora / Aq Amphimedon (sponge) / Dm Drosophila / Hu human; RHD is the Rel homology domain; high values mean tight binding; conditions: dsDNA, one strand shown
T1 sequence: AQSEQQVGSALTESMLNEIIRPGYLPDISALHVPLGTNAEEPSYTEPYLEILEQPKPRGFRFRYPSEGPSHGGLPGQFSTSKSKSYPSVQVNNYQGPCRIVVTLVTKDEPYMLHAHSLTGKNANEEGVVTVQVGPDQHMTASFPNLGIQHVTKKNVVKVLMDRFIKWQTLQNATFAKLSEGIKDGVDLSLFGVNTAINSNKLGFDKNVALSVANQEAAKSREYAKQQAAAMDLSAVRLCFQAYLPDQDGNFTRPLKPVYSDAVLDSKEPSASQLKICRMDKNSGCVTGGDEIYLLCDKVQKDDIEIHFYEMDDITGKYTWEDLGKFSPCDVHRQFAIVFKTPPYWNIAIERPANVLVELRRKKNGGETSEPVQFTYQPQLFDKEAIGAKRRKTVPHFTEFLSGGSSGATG

[2] = target: GST-Hu-p50 (Homo sapiens, UniProt P19838 7-356); assay: as above; conditions: dsDNA, one strand shown
Sequence of GST-Hu-p50 (P19838 7-356): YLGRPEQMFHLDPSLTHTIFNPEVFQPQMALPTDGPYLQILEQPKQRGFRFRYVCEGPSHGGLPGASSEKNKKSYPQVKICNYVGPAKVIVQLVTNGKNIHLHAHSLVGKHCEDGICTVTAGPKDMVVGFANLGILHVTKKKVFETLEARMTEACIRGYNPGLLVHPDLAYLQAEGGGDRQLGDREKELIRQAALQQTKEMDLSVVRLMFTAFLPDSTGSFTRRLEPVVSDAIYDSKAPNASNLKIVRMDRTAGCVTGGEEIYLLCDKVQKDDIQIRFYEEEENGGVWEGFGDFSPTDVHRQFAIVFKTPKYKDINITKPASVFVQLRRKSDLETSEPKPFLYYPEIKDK

Sequence	binding signal [1]	binding signal [2]
CCGATTAACATCAGGGATACCCCTGATGTTAATCGGGTCTTGATTCGCTTGACGCTGCTG	2.97 z-score	4.12 z-score
CCGATTAACATCACATTCTCCCCTGATGTTAATCGGGTCTTGATTCGCTTGACGCTGCTG	5.45 z-score	3.4 z-score
CCGATTAACATCAAAAGACCCCCTGATGTTAATCGGGTCTTGATTCGCTTGACGCTGCTG	5.47 z-score	5.26 z-score
CCGATTAACATCAGGGACCGCCCTGATGTTAATCGGGTCTTGATTCGCTTGACGCTGCTG	1.35 z-score	3.16 z-score
CCGATTAACATCAGGGGTTACCCTGATGTTAATCGGGTCTTGATTCGCTTGACGCTGCTG	4.21 z-score	3.9 z-score
CCGATTAACATCAGGGTATTACCTGATGTTAATCGGGTCTTGATTCGCTTGACGCTGCTG	4.88 z-score	3.33 z-score
CCGATTAACATCAGGAATTCACCTGATGTTAATCGGGTCTTGATTCGCTTGACGCTGCTG	2.04 z-score	3.81 z-score
CCGATTAACATCAGGGGTTTCACTGATGTTAATCGGGTCTTGATTCGCTTGACGCTGCTG	2.32 z-score	4.22 z-score
CCGATTAACATCAAACAGGGAAATGATGTTAATCGGGTCTTGATTCGCTTGACGCTGCTG	3.74 z-score	2.36 z-score
CCGATTAACATCAAAAACTACCCTGATGTTAATCGGGTCTTGATTCGCTTGACGCTGCTG	4.59 z-score	3.73 z-score
CCGATTAACATCATCCCCGTGTCTGATGTTAATCGGGTCTTGATTCGCTTGACGCTGCTG	2.84 z-score	2.68 z-score
CCGATTAACATCAGGGAATATAATGATGTTAATCGGGTCTTGATTCGCTTGACGCTGCTG	3.88 z-score	2.29 z-score
CCGATTAACATCAGGACTGTCCCTGATGTTAATCGGGTCTTGATTCGCTTGACGCTGCTG	2.57 z-score	3.92 z-score
CCGATTAACATCAGAACTTCCCATGATGTTAATCGGGTCTTGATTCGCTTGACGCTGCTG	2.2 z-score	1.47 z-score
CCGATTAACATCAGGAACGTCCCTGATGTTAATCGGGTCTTGATTCGCTTGACGCTGCTG	2.75 z-score	2.12 z-score
CCGATTAACATCATTCGGGAAAATGATGTTAATCGGGTCTTGATTCGCTTGACGCTGCTG	4.94 z-score	3.03 z-score
CCGATTAACATCAGGAATTTACCTGATGTTAATCGGGTCTTGATTCGCTTGACGCTGCTG	4.26 z-score	3.27 z-score
CCGATTAACATCAAAGTACCCCCTGATGTTAATCGGGTCTTGATTCGCTTGACGCTGCTG	5.79 z-score	4.53 z-score
CCGATTAACATCAGGGGGACAAATGATGTTAATCGGGTCTTGATTCGCTTGACGCTGCTG	5.1 z-score	3.81 z-score
CCGATTAACATCAGAAAAAACCCTGATGTTAATCGGGTCTTGATTCGCTTGACGCTGCTG	5.08 z-score	4.96 z-score
CCGATTAACATCACGGTACGGGGTGATGTTAATCGGGTCTTGATTCGCTTGACGCTGCTG	1.3 z-score	1.71 z-score
CCGATTAACATCAATGTCGGTGGTGATGTTAATCGGGTCTTGATTCGCTTGACGCTGCTG	1.08 z-score	1.95 z-score
CCGATTAACATCAGGGAAAAGAATGATGTTAATCGGGTCTTGATTCGCTTGACGCTGCTG	4.96 z-score	2.53 z-score
CCGATTAACATCACACACCCCCCTGATGTTAATCGGGTCTTGATTCGCTTGACGCTGCTG	3.65 z-score	3.63 z-score
CCGATTAACATCACTTTCCCAAATGATGTTAATCGGGTCTTGATTCGCTTGACGCTGCTG	3.07 z-score	1.67 z-score

Sequence	binding signal [1]	binding signal [2]
CCGATTAACATCAGGGAAAAAACTGATGTTAATCGGGTCTTGATTCGCTTGACGCTGCTG	6.38 z-score	4.02 z-score
CCGATTAACATCACGTAAACCCCTGATGTTAATCGGGTCTTGATTCGCTTGACGCTGCTG	2.13 z-score	3.75 z-score
CCGATTAACATCAAGTTTACCCCTGATGTTAATCGGGTCTTGATTCGCTTGACGCTGCTG	3.57 z-score	3.2 z-score
CCGATTAACATCAGGGGGTTACATGATGTTAATCGGGTCTTGATTCGCTTGACGCTGCTG	4.94 z-score	5.16 z-score
CCGATTAACATCAGGGAGGGTAATGATGTTAATCGGGTCTTGATTCGCTTGACGCTGCTG	2.16 z-score	1.6 z-score
CCGATTAACATCACGGTGGGAAATGATGTTAATCGGGTCTTGATTCGCTTGACGCTGCTG	2.58 z-score	1.86 z-score
CCGATTAACATCACATGTTCCCCTGATGTTAATCGGGTCTTGATTCGCTTGACGCTGCTG	6.15 z-score	3.07 z-score
CCGATTAACATCAAAATCTTCCCTGATGTTAATCGGGTCTTGATTCGCTTGACGCTGCTG	6.32 z-score	3.8 z-score
CCGATTAACATCACAATACCCCCTGATGTTAATCGGGTCTTGATTCGCTTGACGCTGCTG	5.97 z-score	4.87 z-score
CCGATTAACATCAAGGGTTTTCCTGATGTTAATCGGGTCTTGATTCGCTTGACGCTGCTG	2.41 z-score	2.92 z-score
CCGATTAACATCACATTGTCCCCTGATGTTAATCGGGTCTTGATTCGCTTGACGCTGCTG	5.06 z-score	3.52 z-score
CCGATTAACATCAACGTATTCCCTGATGTTAATCGGGTCTTGATTCGCTTGACGCTGCTG	3.53 z-score	1.19 z-score
CCGATTAACATCAAACCCCCCCGTGATGTTAATCGGGTCTTGATTCGCTTGACGCTGCTG	4.7 z-score	5.27 z-score
CCGATTAACATCAAATTCCCGTATGATGTTAATCGGGTCTTGATTCGCTTGACGCTGCTG	4.51 z-score	3.02 z-score
CCGATTAACATCACCTCCGTATCTGATGTTAATCGGGTCTTGATTCGCTTGACGCTGCTG	1.11 z-score	1.28 z-score
CCGATTAACATCAGGGCAGTACCTGATGTTAATCGGGTCTTGATTCGCTTGACGCTGCTG	2.24 z-score	2.22 z-score
CCGATTAACATCAAAGGTCCCCCTGATGTTAATCGGGTCTTGATTCGCTTGACGCTGCTG	4.32 z-score	3.35 z-score
CCGATTAACATCAGGGGGATAGATGATGTTAATCGGGTCTTGATTCGCTTGACGCTGCTG	4.13 z-score	3.89 z-score
CCGATTAACATCAAGTACCCCCATGATGTTAATCGGGTCTTGATTCGCTTGACGCTGCTG	3.01 z-score	2.36 z-score
CCGATTAACATCAGGCCCCCCCCTGATGTTAATCGGGTCTTGATTCGCTTGACGCTGCTG	3.9 z-score	4.51 z-score
CCGATTAACATCAGGACACCCCCTGATGTTAATCGGGTCTTGATTCGCTTGACGCTGCTG	3.79 z-score	5.24 z-score
CCGATTAACATCAGGGAATTAGATGATGTTAATCGGGTCTTGATTCGCTTGACGCTGCTG	3.54 z-score	2 z-score
CCGATTAACATCACCCCAGCCCCTGATGTTAATCGGGTCTTGATTCGCTTGACGCTGCTG	1.91 z-score	2.68 z-score
CCGATTAACATCAGGAATTCCCATGATGTTAATCGGGTCTTGATTCGCTTGACGCTGCTG	5.66 z-score	4.39 z-score
CCGATTAACATCAAGTATTTCCCTGATGTTAATCGGGTCTTGATTCGCTTGACGCTGCTG	5.24 z-score	3.64 z-score

Sequence	binding signal [1]	binding signal [2]
CCGATTAACATCAAATACTTCCCTGATGTTAATCGGGTCTTGATTCGCTTGACGCTGCTG	3.4 z-score	1.98 z-score
CCGATTAACATCAGGGGGTAGGATGATGTTAATCGGGTCTTGATTCGCTTGACGCTGCTG	3.54 z-score	2.97 z-score
CCGATTAACATCAAGCGTTCCCCTGATGTTAATCGGGTCTTGATTCGCTTGACGCTGCTG	6.39 z-score	3.66 z-score
CCGATTAACATCAGAGAAACCCCTGATGTTAATCGGGTCTTGATTCGCTTGACGCTGCTG	4.24 z-score	5.09 z-score
CCGATTAACATCAACCACCCCCTTGATGTTAATCGGGTCTTGATTCGCTTGACGCTGCTG	3.4 z-score	4.03 z-score
CCGATTAACATCAAAAAACACCCTGATGTTAATCGGGTCTTGATTCGCTTGACGCTGCTG	4.25 z-score	5.16 z-score
CCGATTAACATCACTGGGATTTCTGATGTTAATCGGGTCTTGATTCGCTTGACGCTGCTG	1.8 z-score	2.5 z-score
CCGATTAACATCACCCAGTTCCCTGATGTTAATCGGGTCTTGATTCGCTTGACGCTGCTG	1.2 z-score	1.24 z-score
CCGATTAACATCAGGGATTTCCATGATGTTAATCGGGTCTTGATTCGCTTGACGCTGCTG	2.71 z-score	3.25 z-score
CCGATTAACATCAGGCTATCCCCTGATGTTAATCGGGTCTTGATTCGCTTGACGCTGCTG	3.73 z-score	3.43 z-score
CCGATTAACATCAGGGGCTACCCTGATGTTAATCGGGTCTTGATTCGCTTGACGCTGCTG	2.1 z-score	3.35 z-score
CCGATTAACATCAGGGGGTAATATGATGTTAATCGGGTCTTGATTCGCTTGACGCTGCTG	5.13 z-score	4.43 z-score
CCGATTAACATCAGGGATTCTCATGATGTTAATCGGGTCTTGATTCGCTTGACGCTGCTG	1.71 z-score	1.91 z-score
CCGATTAACATCAATTCCCATGATGATGTTAATCGGGTCTTGATTCGCTTGACGCTGCTG	1.33 z-score	1.61 z-score
CCGATTAACATCAGGGAAATTCATGATGTTAATCGGGTCTTGATTCGCTTGACGCTGCTG	5.89 z-score	4.4 z-score
CCGATTAACATCAAGGGGGTGACTGATGTTAATCGGGTCTTGATTCGCTTGACGCTGCTG	3.83 z-score	3.9 z-score
CCGATTAACATCATCTGGGAAAATGATGTTAATCGGGTCTTGATTCGCTTGACGCTGCTG	4.03 z-score	1.96 z-score
CCGATTAACATCAATTCCCGTACTGATGTTAATCGGGTCTTGATTCGCTTGACGCTGCTG	1.96 z-score	1.41 z-score
CCGATTAACATCATAATTCCCAATGATGTTAATCGGGTCTTGATTCGCTTGACGCTGCTG	3.07 z-score	2.73 z-score
CCGATTAACATCAGGCCATCCCCTGATGTTAATCGGGTCTTGATTCGCTTGACGCTGCTG	3.8 z-score	3.33 z-score
CCGATTAACATCAGGGGATCCACTGATGTTAATCGGGTCTTGATTCGCTTGACGCTGCTG	5.91 z-score	4.97 z-score
CCGATTAACATCAGGGAGTCCCATGATGTTAATCGGGTCTTGATTCGCTTGACGCTGCTG	2.92 z-score	3.1 z-score
CCGATTAACATCAACGCCCCCCCTGATGTTAATCGGGTCTTGATTCGCTTGACGCTGCTG	4.55 z-score	4.25 z-score
